Assay results taken from the supplement of paper PMC12636033.
± gives the standard deviation of the averaged measurements. Whole data set: some 33,000 sequences, median “E-score (rank enrichment, -0.5 to 0.5)” near -0.0043, cut for the highest 2% near 0.24. The entries come from a sample that favours the highest values as a whole.

system: 2Sp-muMax20 (muMax20 with two 2,6-bis(methyl)pyridine Cys staples); assay: PBM 8-mer E-score (E-score (rank enrichment, -0.5 to 0.5)); higher = stronger preferential binding
Description: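 Protein binding microarray (universal PBM chip covering all 10-mers in fixed probe flanks) with chemically synthesized human Max(13-93) bHLH-LZ analogs (not full-length Max) bearing noncanonical residues (hArg, Tha, Aib, Nle at 65) and aromatic Cys staples. Read-out per 8-mer (and its reverse complement): E-score (rank-based enrichment, -0.5 to 0.5) and Z-score of median probe intensity.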

| Sequence | PBM 8-mer E-score |
| --- | --- |
| ACGAGGTC | 0.0484 ± 0.023 |
| ACCGTGGC | -0.207 ± 0.036 |
| CCCCCGCC | -0.0595 ± 0.056 |
| CTTAATGA | 0.0929 ± 0.029 |
| GTTGTCTA | 0.0499 ± 0.064 |
| AAAGCTGG | 0.0243 ± 0.073 |
| AGCATGAG | 0.121 ± 0.064 |
| ACAGACGG | -0.07 ± 0.089 |
| GTTACATA | 0.106 ± 0.096 |
| ATTGGGCC | 0.00386 ± 0.043 |
| ATATGTTA | 0.229 ± 0.027 |
| ACCGATCA | -0.0856 ± 0.019 |
| CACATGTC | 0.0937 ± 0.018 |
| CTTCCCCA | 0.0675 ± 0.046 |
| CGTGCACA | 0.102 ± 0.071 |
| ATGAGGGG | 0.24 ± 0.05 |
| AAGGTATG | 0.149 ± 0.056 |
| CTCATTAC | 0.197 ± 0.087 |
| GACTATAA | 0.0335 ± 0.072 |
| GACTATAC | 0.141 ± 0.068 |
| CATTCACG | 0.0213 ± 0.074 |
| ACGCATAT | 0.333 ± 0.011 |

| Sequence | PBM 8-mer E-score |
| --- | --- |
| GCAACGGC | -0.147 ± 0.018 |
| AACGGCCT | 0.275 ± 0.0083 |
| AAAAAGCA | 0.206 ± 0.014 |
| ACCAATAG | -0.0592 ± 0.066 |
| GAAACATC | -0.0525 ± 0.05 |
| CATTCTTA | 0.145 ± 0.085 |
| AATCGCAG | 0.142 ± 0.046 |
| ACGAAAAG | 0.0249 ± 0.0051 |
| GCATGTTA | 0.252 ± 0.095 |
| ACCTGCCA | -0.188 ± 0.047 |
| ATTTCAGA | 0.0234 ± 0.035 |
| AATTAGTA | 0.268 ± 0.0095 |
| ATAACTTG | 0.241 ± 0.012 |
| GATATTAA | 0.118 ± 0.0066 |
| CGTTTCAA | -0.171 ± 0.036 |
| AAACATGT | 0.287 ± 0.008 |
| AGACATAG | 0.0229 ± 0.087 |
| TACGCTAA | 0.218 ± 0.0075 |
| TTACGTAA | 0.2354 ± 0.0003 |
| CTATTTAA | -0.0484 ± 0.012 |
| CCATTGTA | 0.214 ± 0.022 |
| CAGCAACG | -0.129 ± 0.075 |

| Sequence | PBM 8-mer E-score |
| --- | --- |
| ACCCCGCT | -0.0295 ± 0.018 |
| GGGGGGGA | -0.1747 ± 0.00091 |
| GTATATCA | 0.0652 ± 0.016 |
| CAAAGGGA | -0.103 ± 0.053 |
| TGTTAACA | 0.2746 ± 0.0014 |
| ATCCAAGA | -0.0976 ± 0.054 |
| GTGCATTA | 0.156 ± 0.042 |
| GGATTCTA | 0.0681 ± 0.064 |
| AACCCAAA | 0.0422 ± 0.03 |
| TATTCTAA | 0.246 ± 0.003 |
| CCATATCA | 0.114 ± 0.071 |
| CATACTAA | 0.1447 ± 0.00064 |
| GCATGTGA | 0.183 ± 0.082 |
| AACCCCAA | 0.249 ± 0.062 |
| AACATGTG | 0.36 ± 0.026 |
| AATCTGAT | 0.057 ± 0.016 |
| AGGAATGA | 0.0595 ± 0.018 |
| CACCATTA | -0.0267 ± 0.11 |
| CATGTTGA | 0.244 ± 0.023 |
| CCCATTCC | -0.0919 ± 0.059 |
| CACGTGGC | 0.357 ± 0.064 |
| AATCCCGG | -0.104 ± 0.0059 |

| Sequence | PBM 8-mer E-score |
| --- | --- |
| CAGTGCGG | -0.189 ± 0.025 |
| ACGTGCCT | 0.257 ± 0.045 |
| ATAAATTG | 0.106 ± 0.026 |
| CGCCCACG | -0.0323 ± 0.074 |
| ATCACTTG | 0.101 ± 0.072 |
| GACTTCAA | 0.0921 ± 0.077 |
| AACCCCAC | 0.136 ± 0.032 |
| TTCCCCAA | 0.173 ± 0.06 |
| ATGTGTTC | -0.00117 ± 0.0014 |
| CTAATATC | 0.173 ± 0.038 |
| GCCGCAGA | -0.0428 ± 0.041 |
| CTATCCCC | 0.0647 ± 0.044 |
| CATTCAAA | 0.256 ± 0.027 |
| CTATATTA | 0.168 ± 0.018 |
| CAATATGG | 0.244 ± 0.044 |
| AAAAATTA | 0.116 ± 0.052 |
| CCCCCAAC | -0.253 ± 0.01 |
| GATTGGGC | -0.0399 ± 0.037 |
| CAAATTTG | 0.117 ± 0.032 |
| ATTAATTA | 0.312 ± 0.065 |
